Screening data deposited in PubChem by National Center for Advancing Translational Sciences (NCATS).
KB-V1 cytotox = kills drug-selected multidrug resistant KB-V1 cells | KB-V1 MDR cells viability, CellTiter-Glo, 72 h | Potency, µM (doses to about 46.1 µM), usual class: cytotoxic | 400,000 compounds, 3.4% hits; further: nearly all actives have a fitted effect of over 60% in size
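KB-V1 cells (P-gp-expressing MDR subline of KB-3-1) in phenol-red-free DMEM with 10% FBS were exposed to library compounds over a concentration series for 72 h at 37 degrees C. Viability read by CellTiter-Glo luminescence; concentration-effect curves fitted after normalization.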
Giardia killer = Giardia lamblia killing; activity change, % at 7.66 µM, hits read low; 340,000 compounds, 0.15% hits; Giardia lamblia trophozoite viability; in the data active means activity change below about -80%; inconclusive means between about -30% and that limit;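 further: parasites exposed to compound for two days anaerobically before the ATP read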
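Trophozoites 100 cells/well + cpd; 48 hrs, 37 deg C, anaerobic. ATPLite 1-Step added, 15-30 min RT, luminescence read (ATP-based viability).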
S-ASM inh = blocks human secretory acid sphingomyelinase; 340,000 compounds, 0.006% hits; AID 504937; Potency, µM (series often up to 57.5 µM), hits mostly inhibitors; P17405; placental ASM, HMU-PC fluorogenic substrate, 60 min
Target sequence (P17405 47-631 limits assumed): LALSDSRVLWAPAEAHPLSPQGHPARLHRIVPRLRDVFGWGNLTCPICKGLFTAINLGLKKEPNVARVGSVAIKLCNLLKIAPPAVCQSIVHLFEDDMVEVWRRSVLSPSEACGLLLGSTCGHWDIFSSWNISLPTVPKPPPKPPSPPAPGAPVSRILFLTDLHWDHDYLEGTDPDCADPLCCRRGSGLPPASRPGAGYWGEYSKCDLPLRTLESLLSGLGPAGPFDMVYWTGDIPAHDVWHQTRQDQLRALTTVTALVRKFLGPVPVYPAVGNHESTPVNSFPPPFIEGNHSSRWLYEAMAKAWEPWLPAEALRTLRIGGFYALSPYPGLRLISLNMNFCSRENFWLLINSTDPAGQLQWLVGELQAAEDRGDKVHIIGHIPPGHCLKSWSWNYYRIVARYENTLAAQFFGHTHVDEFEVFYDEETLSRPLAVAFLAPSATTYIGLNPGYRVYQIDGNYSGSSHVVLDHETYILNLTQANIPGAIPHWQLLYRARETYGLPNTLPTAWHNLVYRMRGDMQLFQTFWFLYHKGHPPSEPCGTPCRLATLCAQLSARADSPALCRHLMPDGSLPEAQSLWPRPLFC
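Human placenta-derived ASM enzyme was preincubated with compound for 10 minutes at room temperature, then given fluorogenic substrate HMU-PC0 (9 uM final) for 60 minutes at 37 °C; a pH 10 stop preceded fluorescence reading at Ex 386/Em 447 nm.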
SW480 rerep = DNA re-replication induction in SW480 cells; SW480 DNA re-replication, Hoechst DNA content imaging, 48 h; AID 624297; 340,000 compounds, 1.8% hits; Potency, µM (doses to about 46.1 µM), usual class: activators; further: nearly all actives have a fitted effect of over 55% in size
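DNA re-replication was detected as more nuclei of elevated Hoechst intensity after 48 hr exposure to compound (23 nL pinned per well of 250 cells).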
KB-3-1 tox = KB-3-1 parental cell cytotoxicity; KB-3-1 viability, CellTiter-Glo ATP luminescence, 72 h; Potency, µM (highest dose often 46.1 µM), hits mostly cytotoxic; 400,000 compounds, 1.4% hits; further: nearly all actives have a fitted effect of over 60% in size
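Screening of KB-3-1 cells (DMEM, 10% FBS, phenol-red free) ran from lowest to highest compound concentration; after 72 h at 37 °C viability was read luminescently and curves fitted.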
MCF10A rerep = induces DNA re-replication in MCF 10a normal breast cells | MCF 10A DNA re-replication, Hoechst nuclear intensity, 48 h | Potency, µM (titrated, usually from 46.1 µM), hits mostly activators | 350,000 compounds, 2.9% hits; further: nearly all actives have a fitted effect of over 50% in size
Large screens that a line does not name were inactive. Only some compounds are listed: those with a hit (about 6.9% of all), similar ones and a draw of the others. Unless noted, the call rests on the fitted dose curve; in most records, active means well fitted curve in the direction sought with a large enough effect; inconclusive means small, poorly fitted or top-dose-only effect, or another doubt; inactive means no such curve, though single readings can be large; an effect the other way counts as inactive or inconclusive.

C=CCSc1nnc(CSc2nc3sc4c(c3c(=O)[nH]2)CCCC4)n1-c1ccccc1	KB-V1 cytotox 20.6µM, SW480 rerep inconclusive, MCF10A rerep inconclusive
COc1ccc(/C=C/C(=O)c2ccc([N+](=O)[O-])o2)cc1	KB-V1 cytotox inconclusive, SW480 rerep 11.6µM, KB-3-1 tox 18.4µM, MCF10A rerep 2.31µM
O=C(NNC(=O)c1cc(Cl)ccc1O)c1cccs1	SW480 rerep 21µM
CCOc1ccc(OCCOCCn2c(-c3ccc(Cl)cc3)nc3ccccc3c2=O)cc1	none (no result: Giardia killer, S-ASM inh, SW480 rerep, MCF10A rerep)
Cc1nn2c(NCCCN3CCOCC3)c3c(nc2c1-c1ccccc1)CCC3	KB-V1 cytotox inconclusive
N[C@@H](Cc1ccc(O)cc1)C(=O)Nc1ccc2ccccc2c1	none
CSCC[C@H](NC(=O)c1cccc([N+](=O)[O-])c1C)c1nc2ccccc2[nH]1	KB-V1 cytotox 16µM
COc1cc(NC(=O)CCc2c(C)nc3c(c(C)nn3-c3ccccc3)c2C)cc(OC)c1OC	none (no result: Giardia killer, S-ASM inh, SW480 rerep, MCF10A rerep)
COc1ccc2c(c1)c1c(c(=O)n(Cc3ccccc3)c(=O)n1Cc1ccc(C)cc1)n2C	none (no result: Giardia killer, S-ASM inh, SW480 rerep, MCF10A rerep)
Clc1ccc(-c2csc(Nc3ccccc3)[n+]2Cc2ccco2)c(Cl)c1	KB-V1 cytotox inconclusive, KB-3-1 tox inconclusive, MCF10A rerep inconclusive
Cc1cc2c(cc1S(=O)(=O)NCc1ccc(F)cc1)n(C)c(=O)c(=O)n2C	none (no result: Giardia killer, S-ASM inh, SW480 rerep, MCF10A rerep)
Cc1ccc(C)c(OCCn2c(-c3ccc(Cl)cc3)nc3ccccc3c2=O)c1C	KB-V1 cytotox inconclusive (no result: Giardia killer, S-ASM inh, SW480 rerep, MCF10A rerep)
Clc1nc(NC2CCCCC2)c2cn[nH]c2n1	KB-3-1 tox inconclusive
CC(C)S(=O)(=O)N1CCN(c2nc(-c3cccs3)nc3ccccc23)CC1	none (no result: KB-V1 cytotox, S-ASM inh, SW480 rerep, KB-3-1 tox, MCF10A rerep)
S=c1[nH]nc(-c2ccc(Cl)cc2)n1/N=C/c1cccs1	SW480 rerep 9.2µM
COc1cc(CCC(=O)Nc2ccc(C)c(S(=O)(=O)N3CCCCCC3)c2)cc(OC)c1OC	KB-V1 cytotox 3.7µM, KB-3-1 tox 6.5µM
Cn1c(SCc2ccc(Cl)cc2)nnc1-c1ccc(NC(=O)CCc2ccccc2)cc1	none (no result: Giardia killer, S-ASM inh, SW480 rerep, MCF10A rerep)
Nc1sc(-c2ccccc2)cc1-c1n[nH]c(=S)n1C1CCCCC1	SW480 rerep 3.3µM, KB-3-1 tox inconclusive, MCF10A rerep 3.3µM
CCCC(=O)Nc1cccc2c1CCCC2	none
CCC(Sc1nc2c(c(=O)[nH]1)CCC2)C(=O)Nc1cccc(OC)c1 (centres undefined)	KB-V1 cytotox 16µM
Cc1ccc(Nc2ccc([N+](=O)[O-])nc2[N+](=O)[O-])cc1	Giardia killer -96
O=C(CCN1CCOCC1)c1ccc(Cl)cc1	MCF10A rerep 7.31µM
O=C(NC12CC3CC(CC(C3)C1)C2)c1ccc(-c2ccc(Br)cc2)o1	KB-V1 cytotox inconclusive, SW480 rerep inconclusive, MCF10A rerep 21µM
CCc1ccc(OCCNC(=O)c2ccccc2SCc2ccccc2)cc1	KB-V1 cytotox inconclusive, KB-3-1 tox inconclusive, MCF10A rerep 16µM
CCC(C)Nc1c2c(nc3c(-c4ccccc4)c(C)nn13)CCC2 (centres undefined)	KB-V1 cytotox 9.2µM, MCF10A rerep inconclusive
COc1ccc(CCNc2cc(-c3ccccc3)nc3ncnn23)cc1	KB-V1 cytotox 2.6µM, KB-3-1 tox inconclusive
Cc1noc(C)c1C(=O)Nc1nc(-c2ccc(F)c(F)c2)cs1	KB-V1 cytotox 21µM
O=S(=O)(Nc1cccc2c1ccc1cccn12)c1cccs1	MCF10A rerep 14µM
O=[N+]([O-])c1cc(/C=N/n2cnnc2)ccc1N1CCCC1	KB-V1 cytotox 2.59µM
Cn1nc(-c2ccc(OCC(=O)Nc3ccccc3)cc2)c2ccccc2c1=O	KB-V1 cytotox inconclusive
CCOc1ccc(-n2c(=O)c3c4c(sc3n(CC(=O)NC(C)CC)c2=O)CCCC4)cc1 (centres undefined)	KB-V1 cytotox inconclusive (no result: Giardia killer, S-ASM inh, SW480 rerep, MCF10A rerep)
COc1cc(NS(=O)(=O)c2ccc(C)cc2)c2ncccc2c1	KB-V1 cytotox inconclusive, SW480 rerep 3.7µM, KB-3-1 tox 9.2µM
CC(C)c1ccc(C(=O)Nc2ccc(N3CCOCC3)cc2)cc1	SW480 rerep inconclusive, KB-3-1 tox inconclusive, MCF10A rerep 23.1µM
CCOC(=O)c1c(NC(=O)CSc2nncs2)sc(C)c1C	none
CCOC(=O)c1[nH]c(C)c(C(=O)N2CCc3ccccc32)c1C	KB-V1 cytotox 0.326µM, SW480 rerep 0.517µM, KB-3-1 tox 0.326µM, MCF10A rerep 0.411µM
Cc1nc(SCC(=O)N2CCN(c3ccccc3)CC2)c2oc3ccccc3c2n1	KB-V1 cytotox 20.6µM, MCF10A rerep inconclusive
COc1ccc(NC(=O)C(CC(C)C)NC(=O)C2CCCCC2)cc1 (centres undefined)	none (no result: Giardia killer, S-ASM inh, SW480 rerep, MCF10A rerep)
Cc1ccc(/C=C/c2ccc(N(C)C)cc2)[n+](C)c1	S-ASM inh inconclusive, KB-3-1 tox 2.1µM
CCCn1cc(NC(=O)C2CC(c3cccc(Br)c3)=NO2)cn1 (centres undefined)	SW480 rerep 16µM, MCF10A rerep 23µM
NCCO/C=C/[C@H](N)C(=O)O	none (no result: KB-V1 cytotox, Giardia killer, S-ASM inh, KB-3-1 tox)
COc1cc(C(=O)n2nc(-c3ccco3)nc2NCc2ccc(Cl)cc2)cc(OC)c1OC	none (no result: Giardia killer, S-ASM inh, SW480 rerep, MCF10A rerep)
CCN(C(=O)c1coc(=O)c(Br)c1)c1ccc2c(c1)OCO2	SW480 rerep inconclusive, MCF10A rerep 13µM
CCCc1cc(C(=O)N(C)CC(=O)Nc2ccc(OCC)c(OCC)c2)sc1C	KB-V1 cytotox inconclusive, KB-3-1 tox inconclusive, MCF10A rerep 0.46µM
C=CCn1c(SCC(=O)Nc2cccnc2Cl)nnc1-c1ccc(Cl)cc1	KB-V1 cytotox 5.17µM
O=C(c1ccccc1F)N1CCN(c2ccc([N+](=O)[O-])c(NCc3cccnc3)c2)CC1	none
CCCc1nc2ccccc2c(C(=O)OCC(=O)Nc2cccc(S(=O)(=O)N3CCOCC3)c2)c1CC	KB-V1 cytotox inconclusive, KB-3-1 tox inconclusive, MCF10A rerep inconclusive
O=C(O)COc1ccccc1C=NNc1ccc([N+](=O)[O-])cc1S(=O)(=O)Nc1ccc(Cl)cc1	MCF10A rerep 2.1µM
COc1ccc(-c2coc3cc4oc(=O)cc(-c5ccccc5)c4cc23)cc1F	KB-V1 cytotox inconclusive, SW480 rerep inconclusive, KB-3-1 tox 2.91µM, MCF10A rerep 6.51µM
